# Laboratory results from the supplement of paper PMC6555819.
# Tests used:
# Test in all cases: PBM binding z-score (relative to random genomic background probes); higher = stronger binding; sequences stand for … in GC…GCGATTGACAGCGTAGAATGAAGG
# [1] = system: PPARg:RXRa DBDmut IVT, anti-RXR (DBD mutation: RXRa K156A/R161A, NR concentration 270 nM, RXRa partner concentration 90 nM)
# Method in brief: (§1)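 Scanned fluorescence from custom Agilent 4×180K protein-binding microarrays was regression-normalized. Binding z-scores use random background probes as reference. Ligand-free nuclear receptor dimers were incubated on the arrays for 1 h and detected with antibodies against each partner (one per run).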
# [2] = system: PPARg:RXRa IVT, anti-PPARg (NR concentration 270 nM, RXRa partner concentration 90 nM)
# Method in brief: as §1
# [3] = system: PPARg DBDmut:RXRa IVT, anti-PPARg (DBD mutation: PPARg1 K132A/R137A, NR concentration 270 nM, RXRa partner concentration 90 nM)
# Method in brief: as §1
# [4] = system: PPARg DBDmut IVT, anti-PPARg (DBD mutation: PPARg1 K132A/R137A, NR concentration 270 nM)
# Method in brief: as §1
# [5] = system: PPARg homodimer (NR concentration 180 nM)
# Method in brief: as §1
# [6] = system: PXR:RXRa (NR concentration 270 nM, RXRa partner concentration 90 nM)
# Method in brief: as §1
# [7] = system: PXR homodimer (NR concentration 270 nM)
# Method in brief: as §1
# [8] = system: RARa:RXR (NR concentration 270 nM, RXRa partner concentration 90 nM)
# Method in brief: as §1
# [9] = system: RARa homodimer (NR concentration 270 nM)
# Method in brief: as §1
# [10] = system: RARb:RXRa (NR concentration 270 nM, RXRa partner concentration 90 nM)
# Method in brief: as §1
Sequence,PBM binding z-score [1],PBM binding z-score [2],PBM binding z-score [3],PBM binding z-score [4],PBM binding z-score [5],PBM binding z-score [6],PBM binding z-score [7],PBM binding z-score [8],PBM binding z-score [9],PBM binding z-score [10]
ACTTACGGGTCAACGAGGTTATATCACGCGTATA,2.95,3.92,0.992,1.71,2.52,5.03,3.3,4.76,0.919,4.28
CGTCCAAGGTCATAGGAGGTCAGTGGAGACAGAT,3.31,4.65,1.06,-0.0581,7.55,6.94,6.61,5.94,4.42,5.39
CCTACTGGGCCAAAGGTCATCGATTCCAATGCTC,4.64,6.76,0.425,-0.332,3.7,5.15,0.811,6.16,1.37,4.7
TCATATAGGTATAAGGTGAAAGTCGGTGTGGTAA,2.8,2.27,1.02,0.854,1.32,0.935,0.866,1.62,1.54,1.23
ACTTACGGGTCAACGCGGTTATAGCACGCGTATA,3.64,4.12,1.26,1.32,1.91,3.92,0.241,4.45,0.802,4.04
AGAATGCGGTTACCAAAGATCAGGGAAACGCTTG,-0.0849,-0.0394,-0.888,-0.42,-0.659,-0.382,-0.939,-0.221,-0.366,0.18
TCAGACAGGTGAACGTAACTCAGGTACGCAGTCG,2.71,1.55,0.22,-0.331,0.406,0.573,0.448,0.752,0.0461,1.19
GCTAGATGGTCAGTAAAAGGTCACACACCGGTCG,0.38,2.57,0.624,-0.0918,3.76,4.83,0.89,5.65,2.5,4.43
AGTCAAAGTTTACTAGGTAACGTAAGATTCAGCT,3.45,4.76,0.895,0.737,0.729,0.455,0.255,0.426,0.29,1.81
CTACCAAGGTGAACAAGGTGGTTGATTACTATTC,2.63,2.27,0.24,-0.57,0.187,0.111,0.0854,0.44,0.0119,1.43
TAGCCTAGGTCATTGGGCCAGTAAAGTACGCATC,2.98,3.93,-0.798,-0.582,0.663,1.55,-0.454,2.08,0.18,3.63
TAGCCTAGGTCAGATTGGGCCAGTATACGCTATA,0.821,1.47,-0.745,-0.0991,0.692,0.48,-0.72,0.891,-0.737,3.16
CCTGCTAGGTCAATGGTCAGCTTAAGCAGCTCGC,4.75,4.06,-0.513,-0.387,1.92,1.05,-0.588,1.88,-0.443,3.84
ATCTCTAGGTAAAGATAGGTCAGTGAATGCAAAT,2.37,2.45,1.34,1.35,1.17,1.05,0.597,1.52,1.54,1.81
ATCGAAAGGTCGAGGTGAGTATTGAGAAAGGGAA,0.628,2.34,0.498,0.451,1.67,2.33,0.428,3.07,0.977,4.15
GTACCAAGGTGAATAGGTCGTTGACGAGTAGGCG,1.8,2.86,0.144,-0.0212,1.04,0.88,0.00593,1.93,-0.182,2.23
CGTCCAAGGTCAGAGAGGTCAGCGAATGCCGAGT,3.1,3.68,-0.551,-0.132,3.56,6.27,10.9,6.31,2.51,5.22
TGAATGTGGTTAAAGATCAGGGAACGTGGCGTCG,-0.308,0.475,0.142,1.06,0.818,-0.282,-0.00828,-0.185,0.484,-0.112
GCTAGTTGGTCAGTAAAAGGTCAAACACCGGTCG,1.17,2.62,-0.0315,0.251,4.94,5.21,1.94,6.29,1.53,4.13
TCATATACGTAAAGGTGAAAGTCGAACGATATGA,1.6,1.61,1.06,2,0.594,1.1,-0.24,1.55,0.587,2.04
TCTCGGAAGACACGAAAGGTCAGAGCTCGACATC,2,1.27,0.544,-0.207,3.09,3.58,0.388,4.27,1.14,3.73
CAAACTCGGTCACGAAAGGTCAAAGTCGAATGAC,5.23,5.86,1.31,0.821,7.09,6.39,2.67,6.96,4.39,5.02
ACAGATAGGTGATGAAGGTAACTCAGGCTATCAT,0.825,0.996,0.38,0.000268,0.111,0.00334,-0.296,0.286,0.188,0.11
CGTCCTAGGTCAAGGTCAGTGAAAGAGACTCGAA,3.53,4.08,0.311,0.279,3.52,3.4,0.941,4.02,1.1,5.01

Sequence,PBM binding z-score [1],PBM binding z-score [2],PBM binding z-score [3],PBM binding z-score [4],PBM binding z-score [5],PBM binding z-score [6],PBM binding z-score [7],PBM binding z-score [8],PBM binding z-score [9],PBM binding z-score [10]
CGTCCAAGGTCATAGGATGTCAGTGAAGACAGAT,3.22,3.9,1.13,0.513,2.45,4.69,1.15,4.58,0.89,5.08
CGGCCAAGGTCAATGCTAGGTCAGTGAAAGCATT,3.06,3.69,-0.404,-1.18,4.15,4.73,0.802,5.67,0.406,5.24
GCTGCTAGGTCAGGTCGGTCAGCTAACGGGTACG,2.59,2.88,-0.904,-0.563,0.777,0.726,-0.37,1.37,-0.616,3.88
ACAGACAGGTAATGAAGGTAACTCAGGCTATCAT,-0.129,0.574,0.213,0.735,0.348,0.147,0.218,0.263,0.161,0.169
ACAGACAGGTGAGAGAAGGTAACTCAGCTGGACG,0.676,0.706,0.0985,-0.367,-0.0826,-0.372,-0.505,0.102,-0.00725,0.565
AGACAAAGTTCATCTAGGTAACGTAAGATATGCT,1.22,3.2,1.33,1.93,3.1,5.34,6.29,4.17,1.38,4.98
TCTTGTAGATCAAGTAGGTTAAGAAAGCCTGAGT,2.13,2.44,0.611,0.864,0.365,0.513,0.364,0.645,0.0237,0.154
CCTACTGGGCCATCAGGTCTTTGATATCAACGTT,4.27,4.11,-0.465,-0.285,0.396,-0.399,-0.181,-0.151,-0.266,0.423
TCGAGTAGGTTAGGGCCATTCAGAATGGCGTCGA,1.63,0.942,-0.334,0.0284,-0.315,0.054,-0.626,-0.18,-0.395,0.699
ATCTCTAGGTAACAAGTTCAGTTAAAGAGAGGAC,2.97,2.91,1.33,1.39,1.31,1.79,1.75,0.869,1.39,1.71
CGTCAAAGTCCAACTAAGGTAACGTAAAGCACGC,0.179,0.394,0.436,-0.503,0.498,0.234,0.179,1.23,0.41,1.9
TAATATAGGTAAATGCTAGGTGAAAGTCCGATCT,5.57,5.11,2.14,2.14,1.2,0.298,0.623,0.771,1.52,0.389
CGTCCAAGGTCATTGCTAGGTCAGTGAAAGCATT,3.23,4.03,-0.074,-0.854,4.11,5.16,2.4,5.71,0.612,5.04
ATCTCTAGGTAGCCAAGTTCAGTGAATGCCGAAC,0.328,0.377,-0.173,0.614,0.13,1.2,0.957,0.266,0.228,0.669
TCTCGGAGGACACGAAAGGTCAAAGCTCGACATC,1.72,2.11,-0.166,-0.0155,3.27,5.39,1.21,5.48,1.41,4.55
CGGCCAAGGTCAGAGAGGTCAGTGAATGCCGAGT,3.09,3.49,-0.798,-1.36,3.78,5.99,12,5.43,1.18,5.21
ATCGAAAGGTCGAAGGTGAGTATACCCACCCGAA,0.0439,2.38,0.373,0.686,1.04,2.96,-0.372,3.94,0.591,3.82
GGAACGAGGGCATTCGAGTTGATTGCATGGCGAT,2.85,2.45,0.178,-0.205,-0.105,3.88,1.55,1.03,-0.634,1.84
AGAACGAGGACACGCTGAGTTGATAGCAGAGTAG,1.51,1.16,-0.315,0.431,0.209,-0.361,0.196,-0.397,-0.0719,1.4
CTCGAAAGGTCGTGCTCAGGTGAGCATACCAAAC,0.762,2.31,0.195,0.25,3.06,3.43,-0.196,4.74,-0.133,3.92
ACTAGTTGGTCAGCTGAGGTCACGCACAATTCGG,1.52,3.03,0.779,-0.0173,2.43,5.57,1.08,4.84,0.816,4.04
ACTAGCAGGCCAAGCTTGGGTCACTCAAACAAAG,1.14,0.724,-0.775,-0.566,0.296,0.742,-0.908,1.66,-1.21,1.77
CGTCCAAGGTCGAGGTCAGTGAAAGAGACTCGAA,1.1,2.35,-1.04,-1.22,1.43,3.59,0.491,3.61,-0.0434,4.39
GGAACGAGTGCAAGTTGATAGCAGAGTTTGATGG,-0.142,-0.639,0.145,-0.69,-0.875,0.885,1.16,-0.297,-1.23,0.365
